# Results taken from PubChem BioAssay (EPA / NIEHS).
# Active and inactive are the calls of the source. The calls were made as follows: active = hit-call score of the fitted dose curve at least 0.9, where 1 is the maximum; inactive = score below 0.9.
# How the values were obtained:
# Conditions in all cases: mRNA level, 48 h; actives raise or lower the signal
# [1] = read-out: Hypoxia-inducible factor 1-alpha (Homo sapiens) (UniProt Q16665); test: LTEA_HepaRG_HIF1A: Life Technologies and Expression Analysis (LTEA) Assay for Hypoxia-inducible factor 1 (HIF1A) Trancription factor using HepaRG (AID 2283503)
# How it was run: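 Differentiated HepaRG cells in serum-free induction medium exposed 48 h, in duplicate, to 8-point half-log series from 100 uM in 0.5% DMSO. HIF1A mRNA measured by TaqMan qRT-PCR, normalized to ACTB/GAPDH/POLR2A, fitted bidirectionally versus DMSO.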
# [2] = read-out: 3-Hydroxy-3-Methylglutaryl-CoA Synthase 2 (HMGCS2), HMGCS2 (gene 3158); test: LTEA_HepaRG_HMGCS2: Life Technologies and Expression Analysis (LTEA) Assay for 3-Hydroxy-3-Methylglutaryl-CoA Synthase 2 (HMGCS2) using HepaRG (AID 2283504)
# How it was run: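 HepaRG, plated 48 h then switched to serum-free induction media; cmpd 8-pt, max 100 uM, 1/2-log, 0.5% DMSO, n=2, 48 h. HMGCS2 mRNA by Fluidigm TaqMan qRT-PCR, ACTB/GAPDH/POLR2A norm; bidirectional fit vs DMSO.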
# HGF (gene 3082) = test: LTEA_HepaRG_HGF: Life Technologies and Expression Analysis (LTEA) Assay for Hepatocyte Growth Facto (HGF) using HepaRG (AID 2283505)
# How it was run: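 Read-out is HGF transcript level by qRT-PCR, normalized to three housekeeping genes, fitted bidirectionally against 0.5% DMSO vehicle. Human HepaRG cells received test chemicals for 48 h at up to 100 uM.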
# [3] = read-out: Insulin Like Growth Factor 1 (IGF1), IGF1 (gene 3479); test: LTEA_HepaRG_IGF1: Life Technologies and Expression Analysis (LTEA) Assay for Insulin Like Growth Factor 1 (IGF1) using HepaRG (AID 2283506)
# How it was run: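 HepaRG, plated 48 h, then switched to serum-free induction media; test chemical 8-pt half-log from 100 uM (0.5% DMSO), duplicate, 48 h. Lysis in RLT, TaqMan qRT-PCR, norm. ACTB/GAPDH/POLR2A. Bidirectional fit vs DMSO.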
# [4] = read-out: Intercellular Adhesion Molecule 1 (ICAM1), ICAM1 (gene 3383); test: LTEA_HepaRG_ICAM1: Life Technologies and Expression Analysis (LTEA) Assay for Intercellular Adhesion Molecule 1 (ICAM1) using HepaRG (AID 2283507)
# How it was run: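 Readout is qRT-PCR mRNA level, normalized to three housekeeping genes and fitted bidirectionally against 0.5% DMSO vehicle. Human HepaRG cultures received compound for 48 h, top concentration 100 uM with half-log dilutions.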
# [5] = read-out: Insulin-like growth factor-binding protein 1 (IGFBP1), IGFBP1 (gene 3484); test: LTEA_HepaRG_IGFBP1: Life Technologies and Expression Analysis (LTEA) Assay for Insulin-like growth factor-binding protein 1 (IGFBP1) using HepaRG (AID 2283508)
# How it was run: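 Thawed HepaRG cells are plated for 48 h, switched to serum-free induction medium, then dosed in duplicate for another 48 h (100 uM top, half-log steps). Lysates in RLT go to qRT-PCR, and gain or loss of signal is fitted relative to vehicle.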
# [6] = read-out: Interleukin 6 (IL6), IL6 (gene 3569); test: LTEA_HepaRG_IL6: Life Technologies and Expression Analysis (LTEA) Assay for Interleukin 6 (IL6) using HepaRG (AID 2283509)
# How it was run: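 Differentiated human HepaRG cells, plated 48 h then switched to serum-free induction medium, were exposed in duplicate for 48 h to eight half-log concentrations up to 100 uM in 0.5% DMSO. IL6 mRNA measured by qRT-PCR, normalized to ACTB/GAPDH/POLR2A.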
# [7] = read-out: Interleukin 6 Receptor (IL6R), IL6R (gene 3570); test: LTEA_HepaRG_IL6R: Life Technologies and Expression Analysis (LTEA) Assay for Interleukin 6 Receptor (IL6R) using HepaRG (AID 2283510);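 as to AC50: TaqMan qRT-PCR signal normalized to ACTB GAPDH and POLR2A housekeeping genes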
# How it was run: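 Readout is IL6R transcript level by TaqMan qRT-PCR, normalized to three housekeeping genes and fitted bidirectionally against 0.5% DMSO controls. Human HepaRG cells received chemicals for 48 h in serum-free induction medium, highest concentration 100 uM.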
# [8] = read-out: Potassium channel subfamily K member 1 (KCNK1), KCNK1 (gene 3775); test: LTEA_HepaRG_KCNK1: Life Technologies and Expression Analysis (LTEA) Assay for Potassium channel subfamily K member 1 (KCNK1) using HepaRG (AID 2283511)
# How it was run: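 Differentiated human HepaRG cells in serum-free induction medium were exposed in duplicate for 48 h to 8 half-log concentrations up to 100 uM in 0.5% DMSO. KCNK1 mRNA was measured by TaqMan qRT-PCR, normalized to ACTB, GAPDH and POLR2A, and fitted bidirectionally versus DMSO.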
# [9] = read-out: Keratin 19 (KRT19), KRT19 (gene 3880); test: LTEA_HepaRG_KRT19: Life Technologies and Expression Analysis (LTEA) Assay for Keratin 19 (KRT19) using HepaRG (AID 2283512)
# How it was run: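 KRT19 transcript levels, measured by Fluidigm qRT-PCR against three housekeeping genes, are fitted for gain or loss of signal relative to DMSO. Human HepaRG cells receive test chemicals (top 100 uM, half-log steps, 0.5% DMSO) for 48 hours.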
# [10] = read-out: JUN Transcription Factor, JUN (gene 3725); test: LTEA_HepaRG_JUN: Life Technologies and Expression Analysis (LTEA) Assay for JUN Transcription Factor using HepaRG (AID 2283513)
# How it was run: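 Cells plated 48 h, medium switched to serum-free induction medium, then dosed 48 h (100 uM top, half-log dilutions, 0.5% DMSO). RNA isolated; JUN measured by qRT-PCR against three housekeeping genes; gain or loss fitted relative to DMSO.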
# [11] = read-out: Lipase C (LIPC), LIPC (gene 3990); test: LTEA_HepaRG_LIPC: Life Technologies and Expression Analysis (LTEA) Assay for Lipase C (LIPC) using HepaRG (AID 2283514)
# How it was run: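 Differentiated human HepaRG cells in serum-free induction medium were exposed in duplicate for 48 h to eight concentrations (top 100 uM, half-log steps, 0.5% DMSO). LIPC mRNA was quantified by TaqMan qRT-PCR, normalized to ACTB, GAPDH and POLR2A, with bidirectional fitting versus DMSO.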
# [12] = read-out: Lipoprotein lipase (LPL), LPL (gene 4023); test: LTEA_HepaRG_LPL: Life Technologies and Expression Analysis (LTEA) Assay for Lipoprotein lipase (LPL) using HepaRG (AID 2283515)
# How it was run: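 Differentiated human HepaRG cells in serum-free induction medium were exposed in duplicate for 48 h to eight half-log concentrations (top 100 uM) in 0.5% DMSO. LPL mRNA was quantified by TaqMan qRT-PCR, normalized to ACTB, GAPDH and POLR2A.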
# [13] = read-out: MicroRNA 122 (MIR122), gene 406906; test: LTEA_HepaRG_MIR122: Life Technologies and Expression Analysis (LTEA) Assay for MicroRNA 122 (MIR122) using HepaRG (AID 2283516); also: the transcript read is the microRNA miR-122
# How it was run: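 HepaRG plated 48 h, switched to serum-free induction medium, then treated in duplicate for 48 h (100 uM top, half-log steps, 0.5% DMSO vehicle). RNA isolated, qRT-PCR performed, concentration-response fitted both directions relative to DMSO.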
# [14] = read-out: matrix metalloproteinase-10 (MMP10), MMP10 (gene 4319); test: LTEA_HepaRG_MMP10: Life Technologies and Expression Analysis (LTEA) Assay for matrix metalloproteinase-10 (MMP10) using HepaRG (AID 2283517)
# How it was run: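 HepaRG, collagen I, ~100,000 cells/well; serum-free induction medium; 48 h exposure, duplicate, 8-pt half-log to 100 uM, 0.5% DMSO. Readout: TaqMan qRT-PCR, normalized to ACTB/GAPDH/POLR2A; bidirectional fit vs DMSO.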
# MYC, MYC (gene 4609) = test: LTEA_HepaRG_MYC: Life Technologies and Expression Analysis (LTEA) Assay for MYC using HepaRG (AID 2283518)
# How it was run: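 HepaRG, ~100,000 cells/well, collagen I; 48 h plating; serum-free induction medium; 48 h dosing, duplicate, 100 uM top, half-log, 0.5% DMSO; total RNA → qRT-PCR MYC; gain/loss fit vs DMSO.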
# [15] = read-out: matrix metalloproteinase-3 (MMP3), MMP3 (gene 4314); test: LTEA_HepaRG_MMP3: Life Technologies and Expression Analysis (LTEA) Assay for matrix metalloproteinase-3 (MMP3) using HepaRG (AID 2283519)
# How it was run: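 Differentiated human HepaRG cells, plated 48 h on collagen I, were exposed in duplicate for 48 h in serum-free induction medium to eight half-log concentrations up to 100 uM in 0.5% DMSO. MMP3 mRNA was quantified by TaqMan qRT-PCR, normalised to ACTB, GAPDH and POLR2A.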
# [16] = read-out: Paternally Expressed 10 (PEG10), PEG10 (gene 23089); test: LTEA_HepaRG_PEG10: Life Technologies and Expression Analysis (LTEA) Assay for Paternally Expressed 10 (PEG10) using HepaRG (AID 2283520)
# How it was run: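 HepaRG, 48 h post-plating → serum-free induction medium → 48 h chemical exposure (duplicate, 8-pt, max 100 uM, half-log, 0.5% DMSO) → lysis in RLT → TaqMan qRT-PCR for PEG10, ACTB/GAPDH/POLR2A normalisation.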
# [17] = read-out: Nuclear factor NF-kappa-B p105 subunit (Homo sapiens) (UniProt P19838); test: LTEA_HepaRG_NFKB1: Life Technologies and Expression Analysis (LTEA) Assay for Nuclear Factor Kappa B Subunit 1 (NFKB1) using HepaRG (AID 2283521);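 also: TaqMan qRT-PCR transcript normalised to ACTB GAPDH and POLR2A housekeeping genes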
# How it was run: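 NFKB1 transcript was measured by TaqMan qRT-PCR on Fluidigm arrays, normalised to three housekeeping genes and fitted in both directions against 0.5% DMSO. HepaRG cells were dosed in duplicate for 48 h in serum-free induction medium, eight half-log steps from 100 uM.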
# [18] = read-out: Protein phosphatase 2A (PPP2R4), PTPA (gene 5524); test: LTEA_HepaRG_PPP2R4: Life Technologies and Expression Analysis (LTEA) Assay for Protein phosphatase 2A (PPP2R4) using HepaRG (AID 2283522)
# How it was run: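 Readout is PPP2R4 transcript level by microfluidic qRT-PCR after 48 h chemical treatment of human HepaRG liver cells. Concentrations spanned 100 uM downward in half-log steps; gain or loss of signal was fitted relative to DMSO.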
# Chain of Hypoxia-inducible factor 1-alpha (Homo sapiens) (Q16665 whole entry, looked up): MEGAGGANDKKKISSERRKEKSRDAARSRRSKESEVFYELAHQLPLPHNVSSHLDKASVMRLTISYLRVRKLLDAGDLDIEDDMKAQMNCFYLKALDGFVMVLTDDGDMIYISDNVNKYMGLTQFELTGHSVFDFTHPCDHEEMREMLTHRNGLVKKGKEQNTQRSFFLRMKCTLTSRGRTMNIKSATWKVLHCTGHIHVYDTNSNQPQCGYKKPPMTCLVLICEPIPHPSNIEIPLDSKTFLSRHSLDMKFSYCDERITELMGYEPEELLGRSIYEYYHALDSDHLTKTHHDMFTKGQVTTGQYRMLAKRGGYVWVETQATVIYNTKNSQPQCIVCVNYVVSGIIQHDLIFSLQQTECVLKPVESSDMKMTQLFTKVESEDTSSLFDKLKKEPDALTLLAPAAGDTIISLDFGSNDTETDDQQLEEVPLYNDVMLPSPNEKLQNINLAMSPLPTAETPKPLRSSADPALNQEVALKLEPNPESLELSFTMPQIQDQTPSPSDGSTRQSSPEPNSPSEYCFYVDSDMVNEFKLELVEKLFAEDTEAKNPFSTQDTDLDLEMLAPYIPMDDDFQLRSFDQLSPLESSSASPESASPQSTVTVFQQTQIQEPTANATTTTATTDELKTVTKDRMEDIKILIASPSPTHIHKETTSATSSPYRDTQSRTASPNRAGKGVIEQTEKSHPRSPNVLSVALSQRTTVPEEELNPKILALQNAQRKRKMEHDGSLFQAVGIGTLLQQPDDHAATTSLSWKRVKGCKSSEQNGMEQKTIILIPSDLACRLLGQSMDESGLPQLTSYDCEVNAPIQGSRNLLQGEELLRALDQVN
# Chain of Nuclear factor NF-kappa-B p105 subunit (Homo sapiens) (P19838 whole entry, looked up): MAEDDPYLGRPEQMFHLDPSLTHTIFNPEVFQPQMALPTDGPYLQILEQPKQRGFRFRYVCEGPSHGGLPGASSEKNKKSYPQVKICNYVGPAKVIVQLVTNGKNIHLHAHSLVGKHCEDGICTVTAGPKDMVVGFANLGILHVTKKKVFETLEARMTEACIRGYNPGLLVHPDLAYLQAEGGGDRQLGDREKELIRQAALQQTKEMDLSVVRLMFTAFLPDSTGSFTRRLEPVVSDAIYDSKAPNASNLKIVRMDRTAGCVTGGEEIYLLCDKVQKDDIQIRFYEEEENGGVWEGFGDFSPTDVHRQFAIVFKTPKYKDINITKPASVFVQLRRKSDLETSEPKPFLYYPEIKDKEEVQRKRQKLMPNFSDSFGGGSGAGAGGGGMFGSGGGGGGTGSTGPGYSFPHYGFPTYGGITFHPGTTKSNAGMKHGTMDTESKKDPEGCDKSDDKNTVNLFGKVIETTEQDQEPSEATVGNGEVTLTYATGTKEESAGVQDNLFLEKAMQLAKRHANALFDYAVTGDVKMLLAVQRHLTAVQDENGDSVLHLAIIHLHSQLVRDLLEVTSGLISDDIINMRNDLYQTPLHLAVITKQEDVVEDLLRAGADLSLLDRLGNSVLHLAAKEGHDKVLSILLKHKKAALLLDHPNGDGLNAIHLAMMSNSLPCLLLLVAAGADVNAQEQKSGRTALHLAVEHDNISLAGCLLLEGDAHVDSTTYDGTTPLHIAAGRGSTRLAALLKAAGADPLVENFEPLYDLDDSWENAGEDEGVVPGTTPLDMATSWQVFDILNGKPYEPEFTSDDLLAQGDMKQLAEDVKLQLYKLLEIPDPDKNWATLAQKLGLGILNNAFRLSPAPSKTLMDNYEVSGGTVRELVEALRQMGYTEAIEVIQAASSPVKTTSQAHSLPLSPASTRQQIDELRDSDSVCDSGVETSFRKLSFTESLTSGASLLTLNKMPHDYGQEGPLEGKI
structure (smiles),measurement,setting,value
COP(=S)(OC)Oc1ccc([N+](=O)[O-])cc1,outcome,[1],inactive
same,outcome,[2],inactive
same,outcome,HGF (gene 3082),inactive
same,outcome,[3],inactive
same,outcome,[4],inactive
same,outcome,[5],inactive
same,outcome,[6],inactive
same,outcome,[7],inactive
same,outcome,[8],inactive
same,outcome,[9],inactive
same,outcome,[10],inactive
same,outcome,[11],inactive
same,outcome,[12],inactive
same,outcome,[13],inactive
same,outcome,[14],inactive
same,outcome,"MYC, MYC (gene 4609)",inactive
same,outcome,[15],inactive
same,outcome,[16],inactive
same,outcome,[17],inactive
same,outcome,[18],inactive
O=S1OCC2C(CO1)C1(Cl)C(Cl)=C(Cl)C2(Cl)C1(Cl)Cl (stereo not given),outcome,[1],inactive
same,AC50,[2],77.3 µM (active)
same,outcome,HGF (gene 3082),inactive
same,AC50,[3],42.2 µM (active)
same,outcome,[4],inactive
same,AC50,[5],83.4 µM (active)
same,outcome,[6],inactive
same,AC50,[7],11.4 µM (active)
same,outcome,[8],inactive
same,outcome,[9],inactive
same,outcome,[10],inactive
same,AC50,[12],87.5 µM (active)
same,AC50,[13],89.1 µM (active)
same,outcome,[14],inactive
same,AC50,"MYC, MYC (gene 4609)",77.5 µM (active)
same,outcome,[15],inactive
same,outcome,[16],inactive
same,outcome,[17],inactive
same,outcome,[18],inactive
O=C(O)CCCOc1ccc(Cl)cc1Cl,outcome,[1],inactive
same,outcome,[2],inactive
same,outcome,HGF (gene 3082),inactive
same,outcome,[3],inactive
same,outcome,[4],inactive
same,outcome,[5],inactive
same,outcome,[6],inactive
same,outcome,[7],inactive
same,outcome,[8],inactive
same,outcome,[9],inactive
same,outcome,[10],inactive
same,outcome,[11],inactive
same,outcome,[12],inactive
same,outcome,[13],inactive
same,outcome,[14],inactive
same,outcome,"MYC, MYC (gene 4609)",inactive
same,outcome,[15],inactive
same,AC50,[16],10.4 µM (active)
same,outcome,[18],inactive
CCC(C)(C)C(=O)OC1=C(c2ccc(Cl)cc2Cl)C(=O)OC12CCCCC2,outcome,[1],inactive
same,AC50,[2],50 µM (active)
same,outcome,HGF (gene 3082),inactive
same,AC50,[3],31.1 µM (active)
same,outcome,[4],inactive
same,outcome,[5],inactive
same,outcome,[6],inactive
same,outcome,[7],inactive
same,outcome,[8],inactive
same,outcome,[9],inactive
same,outcome,[10],inactive
same,AC50,[12],40.8 µM (active)
same,outcome,[13],inactive
same,outcome,[14],inactive
same,outcome,"MYC, MYC (gene 4609)",inactive
same,outcome,[15],inactive
same,outcome,[16],inactive
same,outcome,[17],inactive
same,outcome,[18],inactive
CCN(CC)C(=O)SCc1ccc(Cl)cc1,outcome,[1],inactive
same,outcome,[2],inactive
same,outcome,HGF (gene 3082),inactive
same,outcome,[3],inactive
same,outcome,[4],inactive
same,outcome,[5],inactive
same,outcome,[6],inactive
same,outcome,[7],inactive
same,outcome,[8],inactive
same,outcome,[9],inactive
same,outcome,[10],inactive
same,outcome,[12],inactive
same,outcome,[13],inactive
same,outcome,[14],inactive
same,outcome,"MYC, MYC (gene 4609)",inactive
same,outcome,[15],inactive
same,outcome,[16],inactive
same,outcome,[17],inactive
same,outcome,[18],inactive
COP(=S)(OC)Oc1ccc(SC)c(C)c1,outcome,[1],inactive
same,outcome,[2],inactive
same,outcome,HGF (gene 3082),inactive
same,outcome,[3],inactive
same,outcome,[4],inactive
same,outcome,[5],inactive
same,outcome,[6],inactive
same,outcome,[7],inactive
same,outcome,[8],inactive
same,outcome,[9],inactive
same,outcome,[10],inactive
same,outcome,[12],inactive
same,outcome,[13],inactive
same,outcome,[14],inactive
same,outcome,"MYC, MYC (gene 4609)",inactive
same,AC50,[15],50 µM (active)
same,AC50,[16],9.92 µM (active)
same,outcome,[17],inactive
same,outcome,[18],inactive
